# Screening results (PubChem BioAssay)
# Sampled rows, rich in hits. Any-hit rate of the full collection: about 9%.
# PLK1 PBD inh: PLK1 (human) polo-box domain binding inhibition | hit rate 2.8% among 360,000 | Potency, µM, for the others: max response, negative = inhibition, usual class: inhibitors | Plk1 PBD binding of FITC phosphopeptide, fluorescence polarization | AID 720504 | P53350; note: series mostly up to about 57 µM; % is set by controls: 0 for no effect and ±100 for the full control effect; nearly all actives have a fitted effect of over 65% in size
# G9a block: G9a (human) methyltransferase inhibition. hit rate 8.8% among 350,000. AID 504332. Potency, µM (highest dose often 102 µM), without a hit: at the highest dose activity, negative = inhibition, hits mostly inhibitors. G9a H3K9 monomethylation, AlphaScreen, 2 h. Q96KQ7; note: % is set by controls: 0 for no effect and ±100 for the full control effect; nearly all actives have a fitted effect of over 75% in size
# Target sequence (Q96KQ7 913-1193 limits assumed): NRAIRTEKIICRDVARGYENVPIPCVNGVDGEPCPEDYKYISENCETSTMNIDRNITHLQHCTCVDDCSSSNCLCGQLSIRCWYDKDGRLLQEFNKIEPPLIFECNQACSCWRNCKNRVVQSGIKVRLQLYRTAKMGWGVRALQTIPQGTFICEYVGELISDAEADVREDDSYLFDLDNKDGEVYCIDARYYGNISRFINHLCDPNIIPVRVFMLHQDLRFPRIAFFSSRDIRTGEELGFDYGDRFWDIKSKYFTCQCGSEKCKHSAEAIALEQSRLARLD
#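 Readings reflect AlphaScreen signal from monomethyl-H3K9 antibody detection. HMT at 20 nM; substrate b-H3K9 500 nM; cofactor SAM 20 uM; 2 h RT reaction; compounds tested as titrations in qHTS with 15 min preincubation.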
# ALOX12 inh: blocks human arachidonate 12S-lipoxygenase; P18054; purified 12hLO, xylenol orange hydroperoxide absorbance; hit rate 1.1% among 580,000; Potency, µM (doses to about 108 µM), for the others: top-dose activity change, negative = inhibition, usual class: inhibitors; note: % is set by controls: 0 for no effect and ±100 for the full control effect
#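 Purified human 12hLO at 150 nM in 25 mM Hepes, 0.01% Triton X-100, pH 7.0, preincubated 15 min at room temperature with compound. Reaction started with 40 uM arachidonic acid, 30 min at room temperature. Hydroperoxide measured by Fe-xylenol orange, 573/405 nm absorbance ratio.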
# HP1b binding inh: inhibitors of HP1-beta chromodomain binding to methylated histone tails. AID 540317. P83916. AlphaScreen HP1-beta / biotin-H3K9me3 peptide binding. hit rate 0.56% among 390,000. Potency, µM (doses to about 114 µM), inactives show at the highest dose activity change, negative = inhibition, hits mostly inhibitors; note: nearly all actives have a fitted effect of over 70% in size
# Target sequence (P83916 whole entry, looked up): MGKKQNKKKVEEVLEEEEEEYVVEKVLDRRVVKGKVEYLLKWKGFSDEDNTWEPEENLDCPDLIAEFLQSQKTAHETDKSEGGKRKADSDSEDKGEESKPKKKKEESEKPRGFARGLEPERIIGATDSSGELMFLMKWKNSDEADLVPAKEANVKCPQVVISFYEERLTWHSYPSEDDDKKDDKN
#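 HP1-beta protein (50 nM final) preincubated 30 min at room temperature with biotinylated H3(1-18)K9me3 peptide (50 nM) in PBS pH 7.4, 0.01% Tween-20, then compound added for 30 min. AlphaScreen streptavidin donor/nickel chelate acceptor beads (10 ug/mL final), 30 min dark, luminescence read.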
# BAZ2B inh: inhibitors of human BAZ2B bromodomain | Q9UIF8 | AlphaScreen BAZ2B-H3K14Ac peptide displacement | Potency, µM (titrated, usually from 114 µM), for inactives: at the highest dose activity change, negative = inhibition, hits mostly inhibitors | hit rate 4.4% among 360,000 | AID 504333; note: % is set by controls: 0 for no effect and ±100 for the full control effect; nearly all actives have a fitted effect of over 60% in size
#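 BAZ2B (50 nM) with biotin-H3(5-23)K14Ac peptide (50 nM) in PBS pH 7.4, 0.01% Tween-20, preformed 30 min, then compound 30 min at room temperature; top concentration 110uM. AlphaScreen streptavidin donor/nickel chelate acceptor beads (10 ug/mL final), 20 min dark, signal read.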
# JMJD2A Tudor: JMJD2A Tudor domain (human) inhibition; O75164; AlphaScreen JMJD2A-Tudor / H3K4me3 peptide binding; Potency, µM (titrated, usually from 114 µM), for the others: at the top dose activity change, negative = inhibition, usual class: inhibitors; hit rate 4.4% among 390,000; AID 504339; note: % is set by controls: 0 for no effect and ±100 for the full control effect; nearly all actives have a fitted effect of over 50% in size
# Active calls of the source: *; i = inactive; ? = inconclusive; nt = not tested or not shown; [ ] = dose if it differs, or a comment. Calls come from the whole dose curve; as a rule, active = well fitted curve in the direction sought with a large enough effect; inconclusive = small, poorly fitted or top-dose-only effect, or another doubt; inactive = no such curve, though single readings can be large; an effect the other way counts as inactive or inconclusive. Potency is the fitted concentration of half-maximal effect.
SMILES,PLK1 PBD inh,G9a block,ALOX12 inh,HP1b binding inh,BAZ2B inh,JMJD2A Tudor
O=C(Nc1ccc(F)c(F)c1)c1cc(S(=O)(=O)NC2CCCC2)ccc1F,nt,-4%[59 µM],?,24%,?,-4%
CC(=O)CCc1ccc(OCCCCN2CCC(Cc3ccccc3)CC2)cc1,-7%,10µM*,?,?,50µM*,3.5µM*
O=C1c2ccccc2-c2onc3c(Oc4ccccc4)cc(O)c1c23,nt,?,nt,nt,35µM*,nt
CC(=O)c1cc(F)c(N2CCN(C(=O)Cc3ccccc3)CC2)cc1C,-2%,?,0%,36%,56µM*,-5%
COc1ccccc1N=Nc1c(C)[nH][nH]c1=O,-2%,35µM*,0%,-3%,?,-28%
COc1ccc(/C=C2/CC/C(=C\c3ccc(OC)c(OC)c3OC)C2=O)c(OC)c1OC,7%,7.9µM*,6%,4%,?,?
CCc1ccccc1-n1c(SCC(=O)N2CCCC2)nnc1-c1ccccn1,-3%,-9%[59 µM],107%[57.4 µM],19%,56µM*,?
Cc1nc(C2CCCCN2C(=O)c2ccc(F)cc2)n[nH]1 (configuration not stated),nt,nt,34%,nt,nt,nt
CCCOCC1CC(CCc2nc(=S)[nH][nH]2)C(=O)O1 (configuration not stated),-2%,1.8µM*,?,?,-2%,5µM*
Cc1cc(C)c(S(=O)(=O)N2CCN(C(=O)C(C)Cn3nc(C)nc3C)CC2)c(C)c1 (configuration not stated),-1%,-3%,-7%,43%,-17%,-4%
CC(C)c1ccc(NC(=S)NN2C(C)CCCC2C)cc1 (configuration not stated),-14%,18%,28µM*,34%,-15%,-13%
Cc1c(Cl)cccc1NC(=O)c1ccc(OCC(=O)NCc2ccccc2)cc1,-1%,11%[59 µM],-7%,9%,7%,-4%
Nc1nc(CN2CCc3ccccc3C2)nc(Nc2ccccc2)n1,-16%,?,0%,3%,50µM*,79µM*
Cc1nnnn1CCCn1nc(C2CCCNC2)n(-c2ccccc2)c1=O (configuration not stated),nt,nt,21%,nt,nt,nt
COc1ccc(NCc2nnc(SCC(=O)Nc3cc(C)cc(C)c3)o2)cc1,-7%,-26%[12.7 µM],?,-2%,?,?
CCC(CC)c1nnc(NC(=O)C2CC(=O)N(C3CCCC3)C2)s1 (configuration not stated),?,11µM*,?,-13%,3%,-4%
CC(=O)NC(=S)Nc1ccccc1N1CCCCC1,-23%,50µM*,-4%,26%[57 µM],-27%,-8%
CCOC(=O)c1c(C)n(-c2ccc(C)cc2)c2ccc(O)c(CN(C)C)c12,-5%,45µM*,?,-8%,?,?
CC(=O)c1cccc(Nc2nc(-c3sc(C)nc3C)cs2)c1,0%,2%,0%,-3%,-22%,-21%
C/C(=N\Nc1nc(-c2ccccc2)cs1)c1cccs1,-23%,5µM*,45µM*,-31%,40µM*,?
N#CC1=C(N)OC2=C(C(=O)CCC2)C12CCN(C(=O)OCc1ccccc1)CC2,-16%,50µM*,?,28%,-34%,-11%[57.1 µM]
CNCCCOc1ccc(Cl)cc1C(C)(C)C,-8%,14µM*,?,?,32µM*,45µM*
COc1ccc(OC)c2c(C)cc(N3CCN(C(=O)c4ccc(F)cc4)CC3)nc12,-9%,?,-23%,-27%,50µM*,?
CNC(=O)c1ccc(NC(=O)COc2ccc(-c3nn(C)c(=O)c4ccccc34)cc2)cc1,nt,-5%[59 µM],-15%,26%,1%,-4%
O=C(NCCS(=O)(=O)NCc1cccs1)c1ccccc1,3%,nt,-3%,nt,nt,nt
SMILES,PLK1 PBD inh,G9a block,ALOX12 inh,HP1b binding inh,BAZ2B inh,JMJD2A Tudor
Cc1ccc(OCCSc2nc3ccccc3n2CC(=O)N2CCOCC2)cc1C,nt,?,0%,51%,-17%,-9%
CC(C)N(Cc1nccn1C)C(=O)C1CCC(=O)N(CCc2ccccc2)C1 (configuration not stated),5%,nt,2%,nt,nt,nt
CCc1cc2c(SCC(=O)NC3CCS(=O)(=O)C3)ncnc2s1 (configuration not stated),-8%,29%,5%,62%,4%,-12%
Cc1cc2nc3n(c(=O)c2n1CC(=O)Nc1ccc(Cl)cc1F)CCCCC3,nt,nt,-18%,nt,nt,nt
Cc1cnc(NC(=O)CSc2ccc(Cl)cc2)s1,?,49%[12.7 µM],-15%,28%,4%,-22%
CCC(=O)Nc1cc(ON=C(C)C)cc([N+](=O)[O-])c1,0%,14%,-8%,31%,-29%,2%
O=C(NNc1ccccc1F)C1CCC1,-19%,50µM*,48%,61%,-5%,-13%
C[C@H](CO)N1C[C@H](C)[C@@H](CN(C)C(=O)Nc2ccc3c(c2)OCO3)Oc2ccc(NC(=O)CCN3CCOCC3)cc2C1=O,-7%,nt,?,50%,nt,-6%
COc1ccc(C(=O)Nc2ccccc2-c2nnn(CC(=O)NCc3ccco3)n2)cc1,-12%,17%[59 µM],1%,71%,23%,7%[11.4 µM]
CNC[C@H](CC1CCCCC1)NC[C@H](Cc1ccccc1)NCCC12CC3CC(CC(C3)C1)C2,-5%,45µM*,0%,20%,?,-36%
CCCc1noc(-c2ccn3c(CNC(=O)c4ccc(CC)cc4)nnc3c2)n1,nt,nt,40µM*,nt,nt,nt
O=C1NCCCC1C(=O)N/N=C/c1ccc([N+](=O)[O-])cc1 (configuration not stated),2%,-4%,145%,53%,1%,-3%
COc1ccc(-c2cn3cccnc3n2)cc1NC(=O)c1ccc(Br)o1,-5%,2.8µM*,2%,36%,?,?
CCC(CC)C(CNC(=O)c1ccc(Cl)cc1Cl)N1CCOCC1 (configuration not stated),nt,nt,-18%,nt,nt,nt
Cc1c(CN(C)C(=O)c2cc(COc3ccccc3F)[nH]n2)cnn1C,nt,nt,30%,nt,nt,nt
CCOC(=O)C1CCN(Cc2nc3ccc([N+](=O)[O-])cc3c(=O)n2-c2ccc(OC)cc2OC)CC1,-13%,32µM*,-3%,0%,-38%,-28%
Cc1ccc(Cl)cc1N1CCN(C(=O)C2CCN(c3nnc(-n4cccc4)s3)CC2)CC1,-1%,-1%[59 µM],298%,29%,13%,-14%
CC1C(=O)N2CCCc3cc(NC(=O)c4ccccc4F)cc1c32 (configuration not stated),-7%,?,-24%,14%,-7%,-10%
CC(NC(=O)COc1ncnc2cc([N+](=O)[O-])ccc12)c1ccccc1 (configuration not stated),-4%,9%[59 µM],8%,19%,-10%,-17%
